Only some compounds are listed: those with a hit (about 3.5% of all), similar ones and a draw of the others.
MBD2 DNA inh: inhibitors of human MBD2 binding to methylated oligonucleotide; Q9UBB5; TR-FRET; inhibition, % at 4.4 µM; 0.31% of 370,000 active; in the data active means inhibition above about 13%
LEDGF integ inh: blocks HIV-1 LEDGF/p75-dependent DNA integration. TR-FRET IN-LEDGF/p75 DNA integration, Eu/Cy5. inhibition, % at 3.7 µM. 0.64% of 370,000 active;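 active means inhibition above the screen-wide mean plus 3 SD, cut at about 13% in these data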;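 further: signal is the Cy5 over europium emission ratio at 671 and 618 nm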
UHRF1 MBD2 ctr: blocks human UHRF1 binding to methylated DNA; UHRF1 binding to methylated oligo, TR-FRET; inhibition, % at 4.4 µM; 0.75% of 370,000 active; in the data active means inhibition above about 21%;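 further: UHRF1 SRA domain binding a hemimethylated CpG hairpin DNA probe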
PG9 binder: binds the HIV-1 gp120 antibody PG9; TR-FRET gp120-PG9 antibody binding; AID 624416; 0.43% of 360,000 active; inhibition, % at 6.7 µM; in the data active means inhibition above about 8.5%
DNMT1 inh: blocks human DNA methyltransferase DNMT1; 0.83% of 360,000 active; P26358; DNMT1 molecular beacon, Hinp1I cleavage, fluorescence; AID 588458; inhibition (reported as % activation of signal), % at 10 µM; in the data active means inhibition above about 50%
Target sequence (P26358 504-1616 limits assumed): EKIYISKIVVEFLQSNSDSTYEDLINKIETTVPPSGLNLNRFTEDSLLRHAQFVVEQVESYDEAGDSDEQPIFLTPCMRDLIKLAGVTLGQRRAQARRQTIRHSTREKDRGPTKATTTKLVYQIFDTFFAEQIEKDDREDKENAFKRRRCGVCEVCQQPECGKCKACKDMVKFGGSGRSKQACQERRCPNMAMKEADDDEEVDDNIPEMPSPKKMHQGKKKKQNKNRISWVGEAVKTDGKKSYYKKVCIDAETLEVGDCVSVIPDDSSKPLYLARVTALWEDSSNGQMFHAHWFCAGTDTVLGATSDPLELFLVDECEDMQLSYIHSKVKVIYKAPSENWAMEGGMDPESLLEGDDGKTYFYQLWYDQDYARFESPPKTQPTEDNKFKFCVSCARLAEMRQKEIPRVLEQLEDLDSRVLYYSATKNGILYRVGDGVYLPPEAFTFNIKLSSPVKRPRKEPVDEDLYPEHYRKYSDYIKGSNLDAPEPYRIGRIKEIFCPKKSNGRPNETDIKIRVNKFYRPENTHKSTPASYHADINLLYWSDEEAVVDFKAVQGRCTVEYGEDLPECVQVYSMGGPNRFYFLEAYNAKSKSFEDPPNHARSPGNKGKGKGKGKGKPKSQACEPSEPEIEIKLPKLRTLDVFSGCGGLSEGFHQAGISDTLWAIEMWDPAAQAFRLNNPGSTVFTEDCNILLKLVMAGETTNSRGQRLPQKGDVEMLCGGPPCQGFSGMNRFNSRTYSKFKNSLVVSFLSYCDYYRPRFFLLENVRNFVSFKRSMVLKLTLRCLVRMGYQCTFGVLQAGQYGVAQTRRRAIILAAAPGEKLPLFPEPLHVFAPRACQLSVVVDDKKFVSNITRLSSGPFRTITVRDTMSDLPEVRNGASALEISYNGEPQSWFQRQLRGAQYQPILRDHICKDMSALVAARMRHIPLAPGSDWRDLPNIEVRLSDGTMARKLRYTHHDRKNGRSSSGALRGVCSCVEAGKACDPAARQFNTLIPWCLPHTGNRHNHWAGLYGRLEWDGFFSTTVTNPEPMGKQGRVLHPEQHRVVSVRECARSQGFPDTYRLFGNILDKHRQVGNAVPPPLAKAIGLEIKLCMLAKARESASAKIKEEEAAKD
rCAG binder: binds r(CAG) RNA repeats; 1.3% of 370,000 active; r(CAG) RNA repeat, TO-PRO-1 dye displacement fluorescence; AID 651821; inhibition, % at 3 µM;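 active means inhibition above the plate cutoff, the mean of all test compounds on that plate plus 3 SD, cut at about 35% in these data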;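 further: higher means more dye released from RNA so lower well fluorescence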
IN multimer act: HIV-1 integrase multimerization activation, counter-screen. shares compounds with LEDGF integ inh. activation, % at 7.7 µM. TR-FRET HIV-1 integrase multimerization, biochemical. 17% of 2,000 active; in the data active means activation above about 8.9%
TR-FRET interf: TR-FRET optical interference, LEDGF/p75 integration counter-screen | shares compounds with LEDGF integ inh | TR-FRET optical interference counterscreen, HIV-1 IN multimerization | inhibition, % at 7.7 µM | 2,000 tested, under 10 active | AID 1053135;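 active means inhibition above the mean over all tested compounds plus 3 SD, which no compound reached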
LEDGF integ conf: LEDGF/p75-dependent HIV-1 integration inhibition, confirmation. shares compounds with LEDGF integ inh. TR-FRET LEDGF/p75-dependent HIV-1 integration, biochemical. inhibition, % at 3.7 µM. 36% of 2,000 active; in the data active means inhibition above about 14%
Each line names hits and unclear results; the compound was inactive in the other large screens (follow-up assays come after a bar, where shown).

CCCCOCCCNC(=O)C[C@H]1C[C@@]2(C(=O)OC)C(=C[C@H](C(C)(C)C)O[C@@H]2C)N(Cc2ccc(Cl)cc2Cl)C1=O	LEDGF integ inh 20 (no result: PG9 binder, DNMT1 inh) | IN multimer act inactive | TR-FRET interf inactive | LEDGF integ conf inactive
Cn1c(CNc2ccc(O)cc2)nc2ccccc21	LEDGF integ inh 16 | IN multimer act inactive | TR-FRET interf inactive | LEDGF integ conf inactive
COCc1cc(=O)[nH]c(Nc2nc3ccccc3o2)n1	none
Cc1ccc(S(=O)(=O)Nc2ccc(O)c3ccccc23)c(C)c1	LEDGF integ inh 13.6 | IN multimer act inactive | TR-FRET interf inactive | LEDGF integ conf inactive
Cc1cc(C(=O)COC(=O)Cc2n[nH]c(=O)c3ccccc23)c(C)n1-c1cccc(C(F)(F)F)c1	LEDGF integ inh 30 | IN multimer act inactive | TR-FRET interf inactive | LEDGF integ conf inactive
CCC1=NN2C(=N)/C(=C\c3ccc(OCCOc4ccccc4OC)cc3)C(=O)N=C2S1	none
CCc1nc(SCC(=O)N2CCc3ccccc32)c2oc3ccccc3c2n1	LEDGF integ inh 14 | IN multimer act inactive | TR-FRET interf inactive | LEDGF integ conf inactive
Cc1ccc(-c2nc(NCc3ccc(F)cc3)n(S(C)(=O)=O)n2)cc1	LEDGF integ inh 14 | IN multimer act inactive | TR-FRET interf inactive | LEDGF integ conf inactive
COc1ccccc1NC(=O)CSc1nc(O)cc(=O)n1C	none
COc1ccccc1-c1ccc(SCc2ccccc2)nn1	none
COc1c(-c2ccc(O)c(O)c2)oc2cc(O)cc(O)c2c1=O	LEDGF integ inh 16 | IN multimer act 9.3 | TR-FRET interf inactive | LEDGF integ conf 72
C=CCNC(=O)Nc1ccc2c(c1)[C@]1(CC(=O)N(CC(C)C)C1c1ccccc1)C(=O)N2C (some centres not stated)	none (no result: PG9 binder, DNMT1 inh)
CCOC(=O)c1cc2c(=Cc3ccc(N(C)C)cc3)c3ccccc3n2[n+]1C	LEDGF integ inh 21, UHRF1 MBD2 ctr 30 | IN multimer act 20 | TR-FRET interf inactive | LEDGF integ conf 54
C=CCn1c(N)c(C(=O)NCCC2=CCCCC2)sc1=S	LEDGF integ inh 19 | IN multimer act inactive | TR-FRET interf inactive | LEDGF integ conf inactive
CCc1nnc(N/N=C/c2ccc(N3CCC(C)CC3)c([N+](=O)[O-])c2)n1N	LEDGF integ inh 38 | IN multimer act inactive | TR-FRET interf inactive | LEDGF integ conf inactive
CC1(C)N([O-])C(c2cccs2)=C[N+]1=O	LEDGF integ inh 24 | IN multimer act inactive | TR-FRET interf inactive | LEDGF integ conf 29
CCCNC(=O)CCCN1C(=O)c2ccccc2Sc2ncccc21	none
CCOC(=O)c1ccc(N/C=C/C(=O)C(C)(C)C)cc1	none
COc1ccc(/C=N/Nc2nnc(C)n2N)cc1OC	LEDGF integ inh 48 | IN multimer act inactive | TR-FRET interf inactive | LEDGF integ conf inactive
CCN(CC)C(=O)C1=C(C)N(Cc2ccccc2)C(=O)C(CC(=O)NCC2CCCCC2)C1 (configuration not stated)	none
O=C(NC1CCCC1)C(c1cccnc1)N(Cc1ccccc1F)C(=O)c1csnn1 (configuration not stated)	none
COc1cc(OC)cc(C(=O)n2cnnc2N)c1	LEDGF integ inh 25 | IN multimer act inactive | TR-FRET interf inactive | LEDGF integ conf inactive
CCOC(=O)[C@]12CCCCC/C=C\1N(CCc1ccc(Cl)cc1)C(=O)[C@H]2CC(=O)NCc1cccc(C(F)(F)F)c1	none (no result: PG9 binder, DNMT1 inh)
CC(=O)c1ccc(NC(=O)C2=CC(c3cccs3)=NS(=O)(=O)N2C)cc1	none
CCn1nnnc1NCc1ccc(SC)cc1	none
Cc1ccc(S(=O)(=O)N2CCCCC2)cc1NC(=O)COC(=O)c1cccc(O)c1	none
COc1ccc(N2C[C@H](CSC)[C@@H](CC(=O)Nc3ccc(Br)cc3)C2=O)cc1	none
Cc1ccc(-c2nn(-c3ccccc3)cc2CO)o1	LEDGF integ inh 15 | IN multimer act inactive | TR-FRET interf inactive | LEDGF integ conf inactive
O=C(CSc1ccc2ccccc2n1)NC1CC1	none
CCCc1nc2ccc(C)cn2c1Cc1ccc(C)cc1	LEDGF integ inh 14, UHRF1 MBD2 ctr 21 | IN multimer act inactive | TR-FRET interf inactive | LEDGF integ conf inactive
COC(=O)c1cc(Cl)c(NC(=O)c2ccc(C(C)(C)C)cc2)cc1OC	none
CCC(C)(C(=O)Nc1ccc(OC)cc1)N(C)C(=O)Cn1nnnc1N (configuration not stated)	none
Cc1nnc(N/N=C/c2cc([N+](=O)[O-])c(N3CCC(C)CC3)cc2N2CCC(C)CC2)n1N	LEDGF integ inh 52 | IN multimer act inactive | TR-FRET interf inactive | LEDGF integ conf inactive
CCc1cccc(NC(=O)CCCCCC2NC(=O)NC2C)c1 (configuration not stated)	LEDGF integ inh 77.1 | IN multimer act inactive | TR-FRET interf inactive | LEDGF integ conf 91.5
N#Cc1c(N(CCO)CCO)nc(N)c2c(N)nc3c(c12)CC(=O)N3Cc1cccs1	none (no result: MBD2 DNA inh, LEDGF integ inh, UHRF1 MBD2 ctr, PG9 binder, rCAG binder)
O=C(CCCCCN1C(=O)c2ccccc2C1=O)NC1CCCC1	LEDGF integ inh 66 | IN multimer act inactive | TR-FRET interf inactive | LEDGF integ conf inactive
C/C(=N\NC(=O)c1cc(-c2ccco2)nc2ccccc12)c1cccnc1	LEDGF integ inh 64 | IN multimer act inactive | TR-FRET interf inactive | LEDGF integ conf inactive
Cc1cccc2nc(CSCc3ccco3)cn12	LEDGF integ inh 16 | IN multimer act inactive | TR-FRET interf inactive | LEDGF integ conf inactive
CN(C)c1ccc(N2C(=O)CSC2=S)cc1	LEDGF integ inh 21 | IN multimer act inactive | TR-FRET interf inactive | LEDGF integ conf inactive
CN(C)CC(=O)N[C@@H]1C=C[C@@H](CC(=O)NCCN2CCCCC2)O[C@@H]1CO	LEDGF integ inh 28 (no result: DNMT1 inh) | IN multimer act inactive | TR-FRET interf inactive | LEDGF integ conf inactive
Cn1c(=O)c(C(=O)c2ccc(S(C)(=O)=O)c(Cl)c2Cl)c(O)c2ccccc21	LEDGF integ inh 38 | IN multimer act inactive | TR-FRET interf inactive | LEDGF integ conf inactive
CC1OC(OCC2OC(Oc3c(-c4ccc(O)cc4)oc4cc(O)cc(O)c4c3=O)C(O)C(O)C2O)C(O)C(O)C1O (configuration not stated)	LEDGF integ inh 17 | IN multimer act 30 | TR-FRET interf inactive | LEDGF integ conf 47

Assay outcomes: PubChem BioAssay, several laboratories
